From the supplement of paper PMC9950053 come the findings set out here.

Structures can show the parent of a compound that is named as a salt.

The experiment relates to Danio rerio larvae (5 dpf). In words: combined optomotor response (time in upper well half, down vs up moving lines, periods 7-14) minus DMSO control (percentage points); higher = stronger optomotor response than DMSO larvae. The settings on record: 10 µM; exposure time: 3 h pre-incubation + 3 h imaging.
`COc1c(C)c2c(c(O)c1C/C=C(\C)CCC(=O)O)C(=O)OC2` [Mycophenolic acid]: the combined optomotor response turned out to be 7.6.

Consider `O=C1CCc2cc(OCCCCc3nnnn3C3CCCCC3)ccc2N1` [Cilostazol], for which the combined optomotor response was determined as 5.41. In the case of `Cc1ccc(O)c([C@H](CCN(C(C)C)C(C)C)c2ccccc2)c1` [Tolterodine L-tartrate] it was -1.96; in that of `COc1ccc(Cl)cc1C(=O)NCCc1ccc(S(=O)(=O)NC(=O)NC2CCCCC2)cc1` [Glibenclamide], 1.3.

Regarding `COc1cc2ncnc(Nc3ccc(F)c(Cl)c3)c2cc1OCCCN1CCOCC1` [Iressa], the combined optomotor response came to 5.72.

As for `OC(CNCC(O)C1CCc2cc(F)ccc2O1)C1CCc2cc(F)ccc2O1` (stereo not drawn) [Nebivolol hydrochloride], the combined optomotor response is -9.95.

Turning to `Cc1nnc(C(C)C)n1C1C[C@H]2CC[C@@H](C1)N2CC[C@H](NC(=O)C1CCC(F)(F)CC1)c1ccccc1` (stereo in doubt) [Maraviroc], the combined optomotor response was found to be 0.791. The same measure for `Cc1cn([C@H]2C=C[C@@H](CO)O2)c(=O)[nH]c1=O` [Stavudine]: 7.54; for `CC(C)[C@H]1CC[C@H](C(=O)N[C@H](Cc2ccccc2)C(=O)O)CC1` [Nateglinide]: 3.95; for `O=C(c1ccc(OCCN2CCCCC2)cc1)c1c(-c2ccc(O)cc2)sc2cc(O)ccc12` [Raloxifene hydrochloride]: -1.27.

In the case of `O=C(O[C@@H]1C[C@@H]2C[C@H]3C[C@H](C1)N2CC3=O)c1c[nH]c2ccccc12` [Dolasetron mesylate], the combined optomotor response is -2.11. The same measure for `CCN(Cc1ccncc1)C(=O)C(CO)c1ccccc1` (stereo not drawn) [Tropicamide]: 0.19; for `CC(C)c1nc(N(C)S(C)(=O)=O)nc(-c2ccc(F)cc2)c1/C=C/[C@@H](O)C[C@@H](O)CC(=O)O` [Rosuvastatin calcium]: 6.26. As to `O=C(O)CCCc1ccccc1` [Sodium 4-Phenylbutyrate], the combined optomotor response turned out to be 4.62. In the case of `C[C@]12CCC(=O)C=C1CC[C@@H]1[C@@H]2[C@@H](O)C[C@@]2(C)[C@H]1CC[C@]2(O)C(=O)CO` [Hydrocortisone] it was 4.58; in that of `CC(C)(C)NC(=O)[C@@H]1C[C@@H]2CCCC[C@@H]2CN1C[C@@H](O)[C@H](Cc1ccccc1)NC(=O)[C@H](CC(N)=O)NC(=O)c1ccc2ccccc2n1` [Saquinavir mesylate], -2.96.

`CCCCNc1cc(C(=O)O)cc(S(N)(=O)=O)c1Oc1ccccc1` [Bumetanide]: the combined optomotor response worked out at 9.27. In the case of `CC(c1cc2ccccc2s1)N(O)C(N)=O` (stereo not drawn) [Zileuton] it was -0.859; in that of `Cc1ccc(N(CC2=NCCN2)c2cccc(O)c2)cc1` [Phentolamine Mesylate], 7.07; in that of `Cc1cccc(C)c1OCC(C)N` (stereo not drawn) [Mexiletine hydrochloride], 2.6.

Take `COc1ccc(-c2ccc3cc(C(=O)O)ccc3c2)cc1C12CC3CC(CC(C3)C1)C2` [Adapalene]: the combined optomotor response stood at 0.129. For the compound `CC(=O)O[C@]1(C(C)=O)CC[C@H]2[C@@H]3C=C(C)C4=CC(=O)CC[C@]4(C)[C@H]3CC[C@@]21C` [Megestrol Acetate], the combined optomotor response is -8.35.

With `CC(C)C(=O)OCC(=O)[C@@]12O[C@H](C3CCCCC3)O[C@@H]1C[C@H]1[C@@H]3CCC4=CC(=O)C=C[C@]4(C)[C@H]3[C@@H](O)C[C@@]12C` [Ciclesonide], the combined optomotor response turned out to be 1.14.

`CC[C@H](C)C(=O)O[C@H]1C[C@@H](C)C=C2C=C[C@H](C)[C@H](CC[C@@H]3C[C@@H](O)CC(=O)O3)[C@H]21` [Lovastatin]: the combined optomotor response amounted to 5.24. In the case of `Nc1nc(NC2CC2)c2ncn([C@H]3C=C[C@@H](CO)C3)c2n1` [Abacavir hemisulfate] it was 4.25. The same measure for `CN(C)CC/C=C1/c2ccccc2COc2ccc(CC(=O)O)cc21` [Olopatadine hydrochloride]: 8.84; for `C/C(O)=C(\C#N)C(=O)Nc1ccc(C(F)(F)F)cc1` [Teriflunomide]: -4.96. The same measure for `C[C@H](Cc1cc2c(c(C(N)=O)c1)N(CCCO)CC2)NCCOc1ccccc1OCC(F)(F)F` [Silodosin]: 9.04; for `CCCCCOC(=O)Nc1nc(=O)n([C@@H]2O[C@H](C)[C@@H](O)[C@H]2O)cc1F` [Capecitabine]: 4.98.

On to `CCCc1nc(C(C)(C)O)c(C(=O)O)n1Cc1ccc(-c2ccccc2-c2nnn[nH]2)cc1` [Olmesartan], for which the combined optomotor response came to 1.99. In the case of `CCCc1nc2c(C)cc(-c3nc4ccccc4n3C)cc2n1Cc1ccc(-c2ccccc2C(=O)O)cc1` [Telmisartan] it was 2.86. The same measure for `CC(=O)Oc1ccccc1C(=O)O` [Aspirin]: -1.47. The same measure for `CCOc1cc(CC(=O)N[C@@H](CC(C)C)c2ccccc2N2CCCCC2)ccc1C(=O)O` [Repaglinide]: 2.6.
